Measured values as given in PubChem BioAssay AID1159580 (chemical genetic matrix, 2015).
Where “and” joins values, the source holds several entries; their conditions need not be identical. Identical values can stand only once. About 2,000 (36%) of roughly 5,500 compounds were called active. Inconclusive results (about 18%) are left out. No stated cut-off is given here; in the data, active means normalized growth mostly below about 0.91 (no sharp cut-off); inconclusive means no clear call, values can overlap the other calls; inactive means mostly above about 0.92. The list shows a part of the results.

Assay: chemical genetic growth profiling, strain panel (AID 1159580);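 further: tested at 20 µM; growth read once vehicle control cultures reached saturation at 30 °C; 1 = growth at the plate median or of vehicle wells; lower values mean less growth of the strain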
Details: S. cerevisiae deletion strains, growth OD

Measured: normalized growth

Cc1cc(C(C)(C)C)c(O)c(C)c1CC1=NCCN1
inactive: locus YAL013W, strain DEP1, hits give low values 0.986 and 1.02 | locus YAL021C, strain ccr4, hits give low values 1.01 | locus YAL026C, strain drs2, hits give low values 1 | locus YAL030W, strain snc1, hits give low values 1.01 | locus YAL040C, strain CLN3, hits give low values 1.01 | locus YBL061C, strain skt5, hits give low values 1.02 | locus YBR009C, strain hhf1, hits give low values 1.01 | locus YBR021W, strain FUR4, hits give low values 1 | locus YBR023C, strain chs3, hits give low values 1.02 | locus YBR171W, strain sec66, hits give low values 1.02 | locus YBR229C, strain ROT2, hits give low values 1 | locus YBR231C, strain swc5, hits give low values 0.998 | locus YBR279W, strain paf1, hits give low values 0.993 | locus YCL011C, strain gbp2, hits give low values 1.01 | locus YCL016C, strain dcc1, hits give low values 1.02 | locus YCL029C, strain bik1, hits give low values 1.02 | locus YCL061C, strain MRC1 (second series), hits give low values 1 | locus YCL061C, strain MRC1, hits give low values 1.01 | locus YCL069W, strain vba3, hits give low values 1 | locus YCR088W, strain abp1, hits give low values 1 | locus YDL005C, strain med2, hits give low values 0.998 | locus YDL035C, strain GPR1, hits give low values 1 | locus YDL040C, strain nat1, hits give low values 1 | locus YDL074C, strain BRE1, hits give low values 0.98 | locus YDL101C, strain DUN1, hits give low values 1 | locus YDL134C, strain PPH21, hits give low values 0.997 | locus YDL185W, strain tfp1, hits give low values 1.01 | locus YDL192W, strain arf1, hits give low values 1.02 | locus YDR001C, strain nth1, hits give low values 0.993 | locus YDR069C, strain doa4, hits give low values 1.01 | locus YDR101C, strain arx1, hits give low values 0.993 | locus YDR137W, strain rgp1, hits give low values 1.06 | locus YDR150W, strain NUM1, hits give low values 1 | locus YDR159W, strain sac3, hits give low values 0.991 | locus YDR162C, strain NBP2, hits give low values 0.991 | locus YDR195W, strain ref2 0.99 | locus YDR297W, strain sur2, hits give low values 1 | locus YDR318W, strain mcm21, hits give low values 1.01 | locus YDR334W, strain swr1, hits give low values 1.01 | locus YDR335W, strain msn5, hits give low values 1 | locus YDR363W, strain ESC2, hits give low values 1.01 | locus YDR388W, hits give low values 1 | locus YDR392W, strain spt3, hits give low values 0.954 | locus YDR502C, strain sam2, hits give low values 1 | locus YEL003W, strain gim4, hits give low values 0.981 | locus YEL037C, strain rad23, hits give low values 1 | locus YEL061C, strain CIN8 (second series), hits give low values 0.998 | locus YEL061C, strain CIN8, hits give low values 0.997 | locus YER002W, strain NOP16, hits give low values 0.998 | locus YER015W, strain faa2, hits give low values 0.998 | locus YER016W, strain bim1, hits give low values 1 | locus YER110C, hits give low values 1.02 | locus YER111C, strain swi4, hits give low values 1 | locus YER155C, strain BEM2 (second series), hits give low values 0.991 | locus YER155C, strain BEM2, hits give low values 0.996 | locus YER167W, strain BCK2, hits give low values 0.998 | locus YFR010W, strain ubp6, hits give low values 0.999 | locus YGL078C, strain dbp3, hits give low values 1.01 | locus YGL086W, strain mad1, hits give low values 1 | locus YGL167C, strain pmr1, hits give low values 1 | locus YGL173C, strain kem1, hits give low values 1.01 | locus YGL227W, strain vid30, hits give low values 1 | locus YGL240W, strain doc1, hits give low values 0.992 | locus YGL248W, strain PDE1, hits give low values 1 | locus YGL253W, strain hxk2, hits give low values 1.01 | locus YGR078C, strain PAC10, hits give low values 1 and 0.998 | locus YGR135W, strain pre9, hits give low values 1.01 | locus YGR229C, strain SMI1, hits give low values 1.01 | locus YGR252W, strain gcn5, hits give low values 0.967 | locus YHR013C, strain ard1, hits give low values 1.01 | locus YHR027C, strain rpn1, hits give low values 1.02 | locus YHR030C, strain SLT2, hits give low values 0.998 and 0.968 | locus YHR079C, strain IRE1 (second series), hits give low values 1.01 | locus YHR079C, strain IRE1, hits give low values 0.977 | locus YHR094C, strain hxt1, hits give low values 0.994 | locus YHR129C, strain ARP1, hits give low values 1.01 | locus YHR142W, strain chs7, hits give low values 0.997 | locus YHR200W, strain rpn10, hits give low values 0.994 | locus YIL066C, strain RNR3, hits give low values 1 | locus YIL073C, strain SPO22, hits give low values 1.04 | locus YIL125W, strain kgd1, hits give low values 1 | locus YIR030C, strain dcg1, hits give low values 1.01 | locus YJL092W, strain hpr5, hits give low values 1.01 | locus YJL095W, strain BCK1 (second series), hits give low values 1.01 | locus YJL095W, strain BCK1, hits give low values 1 and 0.981 | locus YJL115W, strain asf1, hits give low values 1 | locus YJL129C, strain trk1, hits give low values 0.993 | locus YJL134W, strain LCB3, hits give low values 0.997 | locus YJL154C, strain vps35, hits give low values 1 | locus YJL164C, strain tpk1, hits give low values 1 | locus YJL166W, strain qcr8, hits give low values 1.01 | locus YJL168C, strain set2, hits give low values 1.01 | locus YJL187C, strain SWE1 (second series), hits give low values 1 | locus YJL187C, strain SWE1, hits give low values 1 | locus YJR043C, strain POL32, hits give low values 0.982
